Where a name gives a salt, the structure may show the parent alone. A number with no mark means an inactive call.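 The calls were made as follows: active = AUC significantly below DMSO controls by Student t-fit with adjusted P under 0.01; inactive = not significantly reduced.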
The compounds below were run on Haemophilus parainfluenzae (assay: growth AUC normalised to DMSO control (fraction of control); higher = less growth inhibition, active = hit call of the paper). Details: 20 µM.
Method in brief: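 After two anaerobic passages, pathogens were added at a starting OD578 of 0.01 to pre-reduced mGAM plates holding compound at 20 μM with 1% DMSO; hemin and NAD were supplemented for Haemophilus parainfluenzae. Sealed with breathable membranes, plates were read at OD578 hourly for 24 h, in three biological replicates. The trapezoidal rule, applied up to the exponential-to-stationary transition, gave the growth-curve AUC, which was normalised to DMSO controls on the same plate.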

Compound | growth AUC normalised to DMSO control
COc1cc(NC(C)CCCN)c2ncccc2c1 (configuration not stated) [Primaquine diphosphate] | 1.08
CCCc1nc(C)c2c(=O)nc(-c3cc(S(=O)(=O)N4CCN(CC)CC4)ccc3OCC)[nH]n12 [Vardenafil] | 1.03
NC(CO)C(=O)NNCc1ccc(O)c(O)c1O (configuration not stated) [Benserazide hydrochloride] | 1.05
CN1CCCN=C1/C=C/c1cccs1 [Pyrantel tartrate] | 0.978
CC(C(=O)O)c1ccc(C(=O)c2cccs2)cc1 (configuration not stated) [Suprofen] | 0.987
CNCCCC12CCC(c3ccccc31)c1ccccc12 [Maprotiline hydrochloride] | 0.979
C#C[C@]1(O)CC[C@H]2[C@@H]3CCc4cc(OC)ccc4[C@H]3CC[C@@]21C [Mestranol] | 1.02
C[N+](C)(CCOc1ccccc1)Cc1ccccc1.O=C([O-])c1cc2ccccc2cc1O [Bephenium hydroxynaphthoate] | 1.04
Nc1ccc(S(=O)(=O)Nc2ccnn2-c2ccccc2)cc1 [Sulfaphenazole] | 0.925
CCCCOc1cc(C(=O)OCCN(CC)CC)ccc1N [Benoxinate hydrochloride] | 1.01
CN1CCN(c2c(F)cc3c(=O)c(C(=O)O)cn(CCF)c3c2F)CC1 [Fleroxacin] | 0.0399 (active)
CCC(NC(C)C)C(O)c1ccc(O)c(O)c1 (configuration not stated) [Isoetharine mesylate salt] | 1.01
NS(=O)(=O)c1cc2c(cc1Cl)NC(C(Cl)Cl)NS2(=O)=O (configuration not stated) [Trichlormethiazide] | 1.01
CC(C(=O)O)c1ccc(N2Cc3ccccc3C2=O)cc1 (configuration not stated) [Indoprofen] | 1.02
C[C@H](CCC(=O)O)[C@H]1CC[C@H]2[C@@H]3CC[C@@H]4C[C@H](O)CC[C@]4(C)[C@H]3CC[C@]12C [Lithocholic acid] | 1.04
CN1CCc2c(c3ccccc3n2Cc2ccccc2)C1 [Mebhydroline 1,5-naphtalenedisulfonate] | 0.932

Compound | growth AUC normalised to DMSO control
CC(C)NC[C@H](O)COc1ccc(CC(N)=O)cc1 [(S,-) Atenolol] | 1.01
CN(C)CCN(Cc1cccs1)c1ccccn1 [Methapyrilene hydrochloride] | 0.983
O=C1Nc2ccc(Cl)cc2[C@@](C#CC2CC2)(C(F)(F)F)O1 [Efavirenz] | 0.991
CC[C@H]1OC(=O)[C@H](C)[C@@H](O[C@H]2C[C@@](C)(OC)[C@@H](O)[C@H](C)O2)[C@H](C)[C@@H](O[C@@H]2O[C@H](C)C[C@H](N(C)C)[C@H]2O)[C@](C)(O)C[C@@H](C)C(=O)[C@H](C)[C@@H](O)[C@]1(C)O [Erythromycin] | 0.028 (active)
CCOc1ccccc1OC(c1ccccc1)C1CNCCO1 (configuration not stated) [Reboxetine mesylate] | 1.01
CNC(=O)c1c(I)c(C(=O)NCC(=O)Nc2c(I)c(C(=O)O)c(I)c(C(=O)NCCO)c2I)c(I)c(N(C)C(C)=O)c1I [Ioxaglic acid] | 0.921
Cn1nnc2c(C(N)=O)ncn2c1=O [Temozolomide] | 0.975
CCN(CC)C(=O)N1CCN(C)CC1 [Diethylcarbamazine citrate] | 0.978
C/C=C(/C(=C/C)c1ccc(O)cc1)c1ccc(O)cc1 [Dienestrol] | 0.999
CN1CCN(c2c(F)cc3c(=O)c(C(=O)O)cn4c3c2SCC4)CC1 [Rufloxacin] | 0.0692 (active)
CN(C(=O)CN(CCO)CC(=O)N(C)C(C)(C)Cc1ccccc1)C(C)(C)Cc1ccccc1 [Oxethazaine] | 0.737
CC(C)(CO)[C@@H](O)C(=O)NCCCO [(D)-Panthenol] | 0.991
COc1ccc2[nH]c([S+]([O-])Cc3ncc(C)c(OC)c3C)nc2c1 (configuration not stated) [Omeprazole] | 0.919
CC(N)CCCC(C)(C)O (configuration not stated) [Heptaminol hydrochloride] | 1.02
CC(c1cc2ccccc2s1)N(O)C(N)=O (configuration not stated) [Zileuton] | 0.909
CN(C)C/C=C(/c1ccc(Br)cc1)c1cccnc1 [Zimelidine dihydrochloride monohydrate] | 0.972
